Reference: PubChem BioAssay (NCATS)
Values joined by “and” are separate entries in the source; they are usually repeats but may differ in a detail not shown here. Equal values may be shown once. Inconclusive results are not listed. Where a call stands in place of a potency, no number is given. Active and inactive are the calls of the source. Unless noted, calls come from the whole dose curve; as a rule, active = well fitted curve in the direction sought with a large enough effect; inconclusive = small, poorly fitted or top-dose-only effect, or another doubt; inactive = no such curve, though single readings can be large; an effect the other way counts as inactive or inconclusive.

Columns and labels:
[1] = Cell Viability - Jurkat (AID 426;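 active = dose-dependent loss of cell ATP signal giving a full or clear fitted curve, ranked by lower potency value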;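 note: potency is the fitted concentration of half-maximal effect; cells exposed to compound for 40 hours at 37 °C before ATP read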); conditions: qHTS
Method in brief: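 Seed 5000 Jurkat E6-1 cells/well; add compound; incubate 40 hr at 37 °C; add CellTiter-Glo; wait 20 min at room temperature; read luminescence. Fit concentration-response with Hill equation for AC50.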

[2] = Cell Viability - Hek293 (AID 427;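 active = compounds whose dose-response curve shows a full or clear partial loss of cell viability, called from curve shape rather than a numeric limit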;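 note: potency is the fitted concentration of half-maximal effect; cells exposed to compound for 40 hours at 37 °C before reading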); conditions: qHTS
Method in brief: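 qHTS, human embryonic kidney (adenovirus-transformed) cells; 40 hr cpd, 37 °C; CellTiter-Glo ATP luminescence. Norm: DMSO = 0, 100 uM tamoxifen = 100% inhibition. Hill-fit AC50.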

[3] = Cell Viability - N2a (AID 540); conditions: N2a mouse neuroblastoma cell viability; at 92.2 µM (top of the series);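 note: cells exposed to compound for 40 h at 37 °C; nearly all actives have a fitted effect of over 45% in size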
Method in brief: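 First, 1500 N2a cells per well incubate 5 hr at 37 °C; next, compounds are added and incubated 40 hr at 37 °C; finally CellTiter-Glo is added and luminescence read after 20 min, with AC50 derived by Hill modeling.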

[4] = Cell Viability - H-4-II-E (AID 543); conditions: H-4-II-E rat hepatoma viability; series mostly up to 92.2 µM;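 note: cells exposed to compound for 40 hours; nearly all actives have a fitted effect of over 35% in size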; note: potency is the fitted concentration of half-maximal effect
Method in brief: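 Here, cytotoxicity is measured in the rat hepatoma line H-4-II-E as loss of intracellular ATP after 40 hr compound treatment, detected by luciferase luminescence.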

[5] = Cellular Toxicity (caspase-3) HepG2 (AID 654); conditions: HepG2 caspase-3 activation, luminescence, 0% = DMSO only, 100% = tamoxifen; series mostly up to 92.2 µM;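 note: cells exposed to compound for 16 hours before reading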
Method in brief: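 qHTS, HepG2, 1500 cells/well, complete medium; cpd 16 h 37 °C; Caspase-Glo 3/7, 20 min RT; lum. Norm: DMSO vs 100 uM tamoxifen; AC50 Hill fit.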

[6] = Cellular Toxicity (caspase-3) Hek293 (AID 664); conditions: HEK293 caspase-3 activation, DMSO = 0%, 100 µM tamoxifen = 100%; series mostly up to 92.2 µM;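 note: cells exposed to compound for 16 h at 37 °C before readout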
Method in brief: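 Activation of caspase-3/7 is measured as increased luminescence from cleaved peptide-aminoluciferin substrate in HEK293 cells treated 16 hours at 37 °C. AC50 values come from Hill-equation fits of concentration-response data.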

[7] = Cellular Toxicity (caspase-3) NIH 3T3 (AID 666); conditions: NIH 3T3 caspase-3 activation, apoptosis/toxicity, 0% DMSO, 100% is 100 µM tamoxifen; series mostly up to 92.2 µM;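 note: caspase signal read after 16 h compound exposure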
Method in brief: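 Concentration-response qHTS in NIH 3T3 mouse fibroblasts scores caspase-3/7 activation as rising luminescence after 16 hr compound exposure. Signals are scaled between DMSO-only and 100 uM tamoxifen.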

[8] = MultiTox-Fluor Cytotoxicity Assay - LYMP1-001 - Dead Cells (AID 946); conditions: LYMP1-001 lymphoblastoid cells, dead-cell protease fluorescence; series mostly up to 92.2 µM
Method in brief: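 Seed 2500 LYMP1-001 cells/well, incubate 5 hr at 37 C; add compound, 16 hr at 37 C; add MultiTox-Fluor reagent, 60 min RT; read dead-cell fluorescence Ex/Em=485/520. Normalize to DMSO and 15 uM tetraoctylammonium bromide.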

[9] = Cell Viability - LYMP1-002 - Assay at 16 hr (AID 948); conditions: LYMP1-002 lymphoblastoid cell viability; series mostly up to 92.2 µM
Method in brief: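 Seed 2500 LYMP1-002 cells per well in complete medium and hold 5 hr at 37 C. Add compound across a concentration series and incubate 16 hr at 37 C. Add CellTiter-Glo, wait 30 min at room temperature, read luminescence.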

[10] = MultiTox-Fluor Cytotoxicity Assay - LYMP1-002 - Live Cells (AID 955); conditions: LYMP1-002 lymphoblastoid live-cell protease fluorescence viability; series mostly up to 46.1 µM
Method in brief: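 Cytotoxicity in the human lymphoblastoid line LYMP1-002 is measured as loss of live-cell protease activity after 16 h treatment in complete culture medium. AC50 is derived from Hill-equation fits of qHTS concentration-response data.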

[11] = MultiTox-Fluor Cytotoxicity Assay - LYMP1-003 - Dead Cells (AID 961); conditions: LYMP1-003 lymphoblastoid cells, dead-cell protease fluorescence; series mostly up to 92.2 µM; note: nearly all actives have a fitted effect of over 70% in size
Method in brief: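 LYMP1-003 lymphoblastoid, 2500 cells/well, 5 hr settle then 16 hr cpd at 37 C; MultiTox-Fluor reagent 60 min RT; Ex/Em 485/520 dead-cell signal; norm. DMSO = 0%, 15 uM tetraoctylammonium bromide = 100%; Hill AC50.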

[12] = Cell Viability - LYMP1-003 - Assay at 40 hr (AID 964); conditions: LYMP1-003 lymphoblastoid viability; series mostly up to 92.2 µM; note: nearly all actives have a fitted effect of over 60% in size
Method in brief: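 This qHTS cytotoxicity screen treats human lymphoblastoid cells (LYMP1-003) with compounds for 40 hr and quantifies cellular ATP via luciferase luminescence.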

[13] = Cell Viability - LYMP2-025 (AID 976); conditions: LYMP2-025 lymphoblastoid cell viability; series mostly up to 92.2 µM;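 note: cells exposed to compound for 24 h at 37 °C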
Method in brief: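 In qHTS format, LYMP2-025 lymphoblastoid cells in complete culture medium received compound for 24 hr; ATP-based CellTiter-Glo signal gave viability, with AC50 derived by Hill equation.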

[14] = Cell Viability - LYMP2-006 (AID 978); conditions: LYMP2-006 lymphoblastoid cell viability, qHTS; series mostly up to 92.2 µM;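 note: cells exposed to compound for 24 hours; nearly all actives have a fitted effect of over 60% in size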
Method in brief: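 Cells are seeded at 2500 per well and rested 5 hr at 37 C. Compounds are added across a concentration series for 24 hr at 37 C, after which ATP is quantified by luciferase luminescence.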

[15] = Cell Viability - LYMP2-008 (AID 980); conditions: LYMP2-008 lymphoblastoid cell viability, qHTS; series mostly up to 92.2 µM; note: nearly all actives have a fitted effect of over 60% in size; note: potency is the fitted concentration of half-maximal effect;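 for activity change, negative = cytotoxicity: cells exposed to compound for 24 h at 37 °C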
Method in brief: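 Acute cytotoxicity is scored as concentration-dependent loss of cellular ATP in a human lymphoblastoid line after 24 hr treatment at 37 C. ATP is quantified by luciferase luminescence.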

[16] = Cell Viability - LYMP1-002 - Assay at 24 hr (AID 993); conditions: LYMP1-002 lymphoblastoid cells viability; series mostly up to 92.2 µM
Method in brief: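 qHTS, LYMP1-002 lymphoblastoid, 24 h cpd, 37 C, CellTiter-Glo ATP luminescence; AC50 via Hill eq.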

[17] = Cell Viability - LYMP1-002 - Assay at 40 hr (AID 994); conditions: LYMP1-002 lymphoblastoid cell viability; series mostly up to 92.2 µM; note: nearly all actives have a fitted effect of over 60% in size
Method in brief: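 Viability in the human lymphoblastoid line was measured as intracellular ATP via CellTiter-Glo after 40 hr compound exposure. Tetraoctylammonium bromide served as positive control.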

[18] = qHTS assay for small molecule agonists of retinoid X receptor alpha signaling (AID 588544); conditions: HEK293T RXRa-UAS-bla, beta-lactamase reporter, 18 h; 530 nm emission
[19] = target: Tumor necrosis factor (Homo sapiens) (UniProt P01375); assay: qHTS assay to identify small molecules that stimulate Tumor Necrosis Factor-alpha (TNF-alpha) secretion (AID 651757; active = well fitted curve in the direction sought with a large enough effect in the signal ratio; the % refers to the signal ratio); conditions: Human cells, HTRF 665/615 ratio; series mostly up to 92.2 µM
Method in brief: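 Secreted TNF-alpha from compound-treated THP-1 cells (17 hrs, 37 C) was quantified with a homogeneous time-resolved fluorescence antibody assay.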

[20] = qHTS assay for small molecule agonists of the antioxidant response element (ARE) signaling pathway measured by Nrf2-dependant transcriptional activity (AID 720636; active = well fitted curve in the direction sought with a large enough effect in the repeat runs; an effect the other way counts as inactive or inconclusive); conditions: ARE-luc HepG2, Nrf2 luciferase reporter, 16 h; series mostly up to 92.4 µM
Method in brief: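 ARE-luc HepG2 cells carrying an Nrf2-responsive luciferase reporter were plated in medium with 1% dialyzed FBS, left 6 hr at 37 C to attach, then exposed to compound for 16 hr. Luciferase luminescence was read after ONE-Glo addition.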

Chain of Tumor necrosis factor (Homo sapiens) (P01375 whole entry, looked up): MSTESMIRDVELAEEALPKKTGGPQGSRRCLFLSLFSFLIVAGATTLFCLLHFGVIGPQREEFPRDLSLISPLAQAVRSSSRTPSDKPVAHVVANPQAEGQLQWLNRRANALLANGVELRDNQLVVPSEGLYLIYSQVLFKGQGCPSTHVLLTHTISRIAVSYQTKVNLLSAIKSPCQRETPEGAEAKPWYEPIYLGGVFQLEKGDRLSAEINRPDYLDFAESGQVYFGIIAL

Row | Compound | Potency [1] | Potency [2] | activity change, negative = cytotoxicity [3] | Potency [4] | outcome [5] | outcome [6] | outcome [7] | Potency [8] | Potency [9] | outcome [10] | Potency [11] | Potency [12] | Potency [13] | Potency [14] | Potency [15] | Potency [16] | Potency [17] | max response [18] | outcome [19] | outcome [20]
1 | Clc1cccc(C(Cl)(Cl)Cl)n1 | > 92 µM (inactive) | > 92 µM (inactive) | -3.54% (inactive) | inactive | inactive | inactive | inactive | inactive | inactive | inactive | inactive | inactive | inactive | inactive | inactive | inactive | inactive | -9.56% and 6.27% | inactive | inactive
2 | CC(=O)[O-].CC(=O)[O-].O.O.O.[Pb+2] | > 92 µM (inactive) | > 92 µM (inactive) | 13.3% (inactive) and 9.03% (inactive) | inactive | inactive | inactive | inactive | inactive | inactive | inactive | inactive | inactive | inactive | inactive | inactive | inactive | inactive | -8.91% and -19.7% | inactive | inactive
3 | O=C(Cl)C(Cl)(Cl)Cl | > 92 µM (inactive) | > 92 µM (inactive) | 4.93% (inactive) | inactive | inactive | inactive | inactive | inactive | inactive | inactive | inactive | inactive | inactive | inactive | inactive | inactive | inactive | 2.41% | inactive | inactive
4 | Clc1nc(Cl)nc(Nc2ccccc2Cl)n1 | > 92 µM (inactive) | > 92 µM (inactive) | 9.08% (inactive) | inactive | inactive | inactive | inactive | inactive | inactive | inactive | inactive | inactive | inactive | inactive | inactive | inactive | inactive | -6.76% | inactive | 
5 | ClCBr | > 92 µM (inactive) | > 92 µM (inactive) | -7.64% (inactive) | inactive | inactive | inactive | inactive | inactive | inactive | inactive | inactive | inactive | inactive | inactive | inactive | inactive | inactive | -17.3% | inactive | inactive
6 | CCOP(=S)(OCC)Oc1ccc([N+](=O)[O-])cc1 | > 92 µM (inactive) | > 92 µM (inactive) |  | inactive | inactive | inactive | inactive | inactive | inactive | inactive | inactive | inactive | inactive | inactive | inactive | inactive | inactive | -6.89% and 6.11% | inactive | inactive
7 | BrCCBr | > 92 µM (inactive) | > 92 µM (inactive) | -0.148% (inactive) | inactive | inactive | inactive | inactive | inactive | inactive | inactive | inactive | inactive | inactive | inactive | inactive | inactive | inactive | -0.875% and -18.5% | inactive | inactive
8 | O=[N+]([O-])c1cccc2ccccc12 | > 92 µM (inactive) | > 92 µM (inactive) | 2.46% (inactive) | inactive | inactive | inactive | inactive | inactive | inactive | inactive | inactive | inactive | inactive | inactive | inactive | inactive | inactive | -3.41% and -2.17% | inactive | inactive
9 | CC(C)(OO)c1ccccc1 | 28.3 µM (active) | > 92 µM (inactive) | 3.56% (inactive) | 25.1 µM (active) | inactive | inactive |  | inactive | inactive | inactive | inactive | inactive | inactive | inactive | 39.8 µM (active) | inactive | inactive | 21.6% and -3.11% | inactive | inactive
10 | CCOP(=S)(OCC)SCSC(C)(C)C | > 92 µM (inactive) | > 92 µM (inactive) | -4.96% (inactive) | inactive | inactive | inactive | inactive | inactive | inactive | inactive | inactive | inactive | inactive | inactive | inactive | inactive | inactive | 19.7% and -0.121% | inactive | inactive
11 | C=C(Cl)Cl | > 92 µM (inactive) | > 92 µM (inactive) | 3.46% (inactive) | inactive | inactive | inactive | inactive | inactive | inactive | inactive | inactive | inactive | inactive | inactive | inactive | inactive | inactive | -17.1% | inactive | inactive
12 | ClC(Cl)=C(Cl)Cl | > 92 µM (inactive) | > 92 µM (inactive) | -8.38% (inactive) and -0.61% (inactive) | inactive | inactive | inactive | inactive | inactive | inactive | inactive | inactive | inactive | inactive | inactive | inactive | inactive | inactive | 4.54% and -3.27% | inactive | inactive
13 | COc1ccc(N)cc1 | > 92 µM (inactive) | > 92 µM (inactive) | -29.2% (inactive) and -31.3% (inactive) | inactive | inactive | inactive | inactive | inactive | inactive | inactive | inactive | inactive | inactive | inactive | inactive | inactive | inactive | 14.8% and 16.7% | inactive | inactive
